High-throughput results (PubChem)
Rows were chosen to be rich in hits. Some 7.3% of all compounds tested hit in one or more screens of this group.
HCMV inh: blocks human cytomegalovirus replication. 4.5% of 410,000 active. activity change, negative = inhibition, % at 57.5 µM. HFF cells, HCMV-luciferase reporter, 72 h; stronger effect = lower value; in the data active = activity change below about -60%; inconclusive = no clear call, values can overlap the other calls; inactive = above about -39%
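HFF cells seeded 16 h at 37C, treated with compounds, infected with luciferase-reporter HCMV at MOI 1 PFU/cell; luciferase read at 72 h post infection, normalized to buffer-only and Salinomycin controls.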
FMDV inh: blocks foot and mouth disease virus. 1.2% of 410,000 active. Potency, µM (series often up to 57.9 µM), most hits filed as inhibitors. FMDV antiviral cell-based qHTS. AID 1159524; calls by dose curve; tested in HEK293T cells; also: read-out not given here; nearly all actives have a fitted effect of over 45% in size
Vaccinia Venus: inhibitors of vaccinia virus (Venus reporter); Vaccinia virus Venus reporter expression, fluorescence; Potency, µM (top dose mostly 36.5 µM), hits mostly inhibitors; 0.46% of 330,000 active; calls by dose curve; tested in A549 cells; also: nearly all actives have a fitted effect of over 30% in size
HCV inh: HCV inhibition. Potency, µM (doses to about 41.8 µM), actives largely listed as inhibitors. 3.4% of 340,000 active. Huh7.5.1 HCVcc-Cre infection, luciferase reporter, 44 h. AID 651820; active = well fitted inhibition curve with a large enough effect; inconclusive = small, poorly fitted or top-dose-only effect, or another doubt; inactive = no such curve, though single readings can be large or run the other way
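Cells (1,000/well) were plated 4 h before compound, then infected with HCVcc-Cre virus (~0.5 moi). After 44 h further culture, infection was read as luciferase luminescence following a 15 min substrate incubation at room temperature.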
VACV mCherry inh: inhibitors of vaccinia virus infection (mCherry reporter signal). Vaccinia virus mCherry reporter infection, fluorescence. Potency, µM (top dose mostly 36.5 µM), hits mostly inhibitors. 0.63% of 310,000 active. AID 720579; calls by dose curve; tested in A549 cells; also: nearly all actives have a fitted effect of over 35% in size
Large screens that a line does not name were inactive.

COc1ccc(-c2noc(C3CCCN(C(=O)c4ccccc4)C3)n2)cc1 (configuration not stated)	HCV inh inconclusive
O=C(NS(=O)(=O)Oc1ccccc1F)OC[C@@H]1CCCN2CCCCC12 (some centres not stated)	none
O=C(C[C@H]1C(=O)N(Cc2ccccc2)C[C@@H]1Cc1ccccc1)Nc1ccc(Br)cc1	Vaccinia Venus inconclusive, VACV mCherry inh inconclusive (no result: HCV inh)
O=C(c1ccc(Cl)c(S(=O)(=O)N2CCCCCC2)c1)N1CCN(c2ccccn2)CC1	HCMV inh -81, FMDV inh 28µM, Vaccinia Venus inconclusive, HCV inh 7.1µM, VACV mCherry inh inconclusive
Clc1ccc(CN2CCC(Cc3ccccc3)CC2)cc1	Vaccinia Venus inconclusive
CCCCn1c(N)c(N(CCOC)C(=O)c2ccc(N3CCCC3)c([N+](=O)[O-])c2)c(=O)[nH]c1=O	HCV inh inconclusive
COc1cccc(C(=O)N2CCc3c(C(=O)NC(C)c4ccco4)c(OC)cc(=O)n3CC2)c1OC (configuration not stated)	none (no result: HCMV inh, HCV inh)
Cc1ccc(C)c(S(=O)(=O)N2CCCCC2CCNC(=O)C(=O)NCc2cccnc2)c1 (configuration not stated)	FMDV inh inconclusive, Vaccinia Venus inconclusive
COC(=O)[C@]12CCCCC=C1N(Cc1cccc3ccccc13)C(=O)[C@H](CC(=O)NCc1ccc(OC)c(OC)c1)C2	HCMV inh -86, FMDV inh 14µM, VACV mCherry inh inconclusive (no result: HCV inh)
CC(=O)OC1CC[C@@]2(C)C3=CC(=O)[C@]4(C)C(CC5OC6(OCC(C)CC6Br)C(C)C54)C3CC[C@H]2C1 (some centres not stated)	none (no result: HCMV inh, HCV inh)
Cc1ccc2c(CN3CCC(C)CC3)cc(=O)oc2c1	HCV inh inconclusive
O=C1C=CC2(O[C@H](c3ccccc3)[C@@H](c3ccccc3)O2)[C@H](Sc2ccccc2O)C1	HCMV inh -99.5, FMDV inh 7.94µM, Vaccinia Venus inconclusive, HCV inh inconclusive, VACV mCherry inh 10µM
C#CC(=O)N(c1ccc(OC)c(OC)c1)C(C(=O)NC1CCCC1)c1cccs1 (configuration not stated)	HCMV inh -99, FMDV inh inconclusive, Vaccinia Venus inconclusive, HCV inh 0.32µM, VACV mCherry inh inconclusive
CCOc1cc(/C=N/NC(=O)c2cccc([N+](=O)[O-])c2)ccc1OS(=O)(=O)c1ccccc1	HCV inh 8.9µM (no result: Vaccinia Venus, VACV mCherry inh)
CN1CCN(c2ccccc2NC(=O)c2ccc([N+](=O)[O-])o2)CC1	Vaccinia Venus inconclusive, HCV inh inconclusive, VACV mCherry inh inconclusive (no result: HCMV inh)
Cc1ccc(Cl)c(OCC(=O)Nc2ccccc2C(=O)NC2CC2)c1	HCMV inh -100.1 (no result: Vaccinia Venus, VACV mCherry inh)
O=c1[nH]c(=O)c2nc(Br)n(C3OC(CO)C(O)C3O)c2[nH]1 (configuration not stated)	none (no result: HCMV inh, HCV inh)
CN(CCc1ccccc1)C(=O)c1ccc(NC(=O)Cc2ccc(NC(=O)C3CCN(C(=O)CCc4ccccc4)CC3)cc2)cc1	HCMV inh -88, FMDV inh inconclusive, Vaccinia Venus inconclusive, HCV inh 25µM, VACV mCherry inh inconclusive
COc1ccc(C(=O)c2oc3ccccc3c2N)cc1	HCMV inh -67 (no result: Vaccinia Venus, VACV mCherry inh)
O=C(CP(=O)(c1ccccc1)c1ccccc1)N/N=C/c1cc(Br)cc(Br)c1O	HCMV inh inconclusive, HCV inh inconclusive
COc1ccccc1N1CCN(C2CCN(S(=O)(=O)c3ccc4ccccc4c3)CC2)CC1	HCMV inh inconclusive, FMDV inh inconclusive, HCV inh 14.1µM (no result: Vaccinia Venus, VACV mCherry inh)
Cc1ccc(/C=N/NC(=O)c2n[nH]c3c2CCCC3)cc1	HCMV inh -75, Vaccinia Venus inconclusive
CC(C)N1CCc2c(sc(NC(=O)c3ccc([N+](=O)[O-])o3)c2C(N)=O)C1	HCMV inh -98 (no result: FMDV inh, Vaccinia Venus, HCV inh, VACV mCherry inh)
CC1(C)CC(=O)c2c(O)cc(OCC(=O)Nc3ccc(S(N)(=O)=O)cc3)cc2O1	FMDV inh inconclusive, HCV inh inconclusive
CCCCOC(=O)c1ccc(NC(=S)NC(=O)c2c(Br)c(C)nn2C)cc1	HCMV inh -64.2, HCV inh inconclusive
CNC(=O)c1cccc(NC(=O)C(C)c2ccc3cc(OC)ccc3c2)c1 (configuration not stated)	none
O=S(=O)(c1cccc2c(S(=O)(=O)N3CCCC3)cccc12)N1CCCC1	FMDV inh inconclusive (no result: VACV mCherry inh)
CSc1cccc(NS(=O)(=O)c2ccc(C(C)=O)cc2)c1	HCMV inh -68, HCV inh inconclusive
COc1ccc(OC)c(CN2CCN(CCCc3ccccc3)C(CCO)C2)c1 (configuration not stated)	HCMV inh -102 (no result: Vaccinia Venus, VACV mCherry inh)
Cc1cc(NC(=O)CSc2nc(C(C)C)nc3ccccc23)no1	HCMV inh inconclusive, FMDV inh inconclusive, HCV inh 13µM (no result: Vaccinia Venus, VACV mCherry inh)
Cc1ccc(-n2c(=O)[nH]c3cc(C(=O)NCCc4ccccc4)ccc3c2=O)cc1	none (no result: HCV inh)
COc1ccc(-n2c(C)c([N+](=O)[O-])c3ccc(O)c(CN(C)C)c32)cc1	HCMV inh -91.9 (no result: VACV mCherry inh)
COc1cc(NC(=O)C2=C(N3CCOCC3)/C(=C\c3ccc(N(C)C)cc3)CCC2)cc(OC)c1OC	HCMV inh -91, FMDV inh inconclusive, Vaccinia Venus inconclusive, HCV inh 6.3µM, VACV mCherry inh inconclusive
Cc1nc(N2CCOCC2)c2c3c(sc2n1)CCC3	HCV inh inconclusive
COc1ccc(C(=O)N2CCC(c3nc(-c4ccc(S(=O)(=O)N5CCCC5)cc4)no3)CC2)cc1	HCMV inh -81, VACV mCherry inh inconclusive (no result: HCV inh)
O=C(CCC1CCCN(C(=O)c2ccc3c(c2)OCO3)C1)N1CCN(c2ccccn2)CC1 (configuration not stated)	HCV inh 10µM
C=CC[C@H](CC(=O)N(CCO)Cc1ccccc1)C(=O)N[C@H](COC(=O)[C@H](CC=C)CC(=O)OC(C)(C)C)Cc1c[nH]c2ccccc12	FMDV inh inconclusive, HCV inh 25µM
CCOC(=O)c1cc(-c2ccccc2)n(CCC(=O)NCCc2ccc(C)cc2)c1C	none (no result: HCV inh)
CC(C)CC(=O)Nc1nc(-c2ccc(S(=O)(=O)N3CCOCC3)cc2)cs1	FMDV inh 22µM, HCV inh inconclusive
Cc1ccc(C(=O)OCC(=O)c2cc(C)n(CC3CCCO3)c2C)cc1 (configuration not stated)	HCV inh inconclusive
COC(=O)C[C@H]1CC[C@H](NC(=O)c2ccc(F)cc2)[C@@H](CO)O1	none (no result: HCV inh)
Cn1nc(C(=O)NC2CCCCC2)c2c1-c1ccccc1S(=O)(=O)C2	HCMV inh -85.0
O=C(Nc1ccc(F)cc1)N[C@H]1CC[C@H](CCNS(=O)(=O)c2cccc(Cl)c2)O[C@@H]1CO	none (no result: HCV inh)
COC(=O)c1ccccc1NC(=O)c1nc(S(=O)(=O)Cc2ccccc2)ncc1Cl	HCMV inh -110, FMDV inh 32µM (no result: Vaccinia Venus, VACV mCherry inh)
O=C(c1ccc(Cl)cc1)N1CCC(C(=O)N2CCCc3ccccc32)CC1	FMDV inh inconclusive
COc1cc(C(C(=O)NC(C)(C)C)N(Cc2ccccc2)C(=O)c2cnccn2)cc(OC)c1OC (configuration not stated)	none
Cc1ccc2[nH]c(=O)c3cc(C(=O)N(C)Cc4ccco4)sc3c2c1	HCV inh inconclusive
CCSc1cc(N2CCCC2)nc(-c2ccc(C)cc2)n1	HCMV inh inconclusive, HCV inh inconclusive
O=C(c1ccc([N+](=O)[O-])o1)N1CCN(c2nc3c(F)cc(F)cc3s2)CC1	HCV inh 0.56µM
CC(C)N1CCc2c(sc(NC(=O)c3cc(-c4cccs4)nc4ccccc34)c2C(N)=O)C1	FMDV inh inconclusive, Vaccinia Venus inconclusive, HCV inh 10µM, VACV mCherry inh inconclusive (no result: HCMV inh)
Fc1ccc(C2=NC(c3cccc(C(F)(F)F)c3)=Nc3ccccc3N2)cc1	none (no result: HCV inh)
COc1ccc(CN2C(=O)C(n3c(C)ccc3C)c3cc(F)ccc32)cc1 (configuration not stated)	none (no result: FMDV inh, Vaccinia Venus, HCV inh, VACV mCherry inh)
